# Laboratory results reported in the supplement of paper PMC8728848.
# The sample as a whole holds a higher share of the strongest signals than the screen did.
# B1: AntigenI/IIC123 (Streptococcus mutans), C9E3B4 (protein)
# chain: MASMTGGQQMGRIHFHYFKLAVQPQVNKEIRNNNDINIDRTLVAKQSVVKFQLKTADLPAGRDETTSFVLVDPLPSGYQFNPEATKAASPGFDVTYDNATNTVTFKATAATLATFNADLTKSVATIYPTVVGQVLNDGATYKNNFTLTVNDAYGIKSNVVRVTTPGKPNDPDNPNNNYIKPTKVNKNENGVVIDGKTVLAGSTNYYELTWDLDQYKNDRSSADTIQKGFYYVDDYPEEALELRQDLVKITDANGNEVTGVSVDNYTNLEAAPQEIRDVLSKAGIRPKGAFQIFRADNPREFYDTYVKTGIDLKIVSPMVVKKQMGQTGGSYENQAYQIDFGNGYASNIIINNVPKINPKKDVTLTLDPADTNNVDGQTIPLNTVFNYRLIGGIIPADHSEELFEYNFYDDYDQTGDHYTGQYKVFAKVDITFKDGSIIKSGAELTQYTTAEVDTAKGAITIKFKEAFLRSVSIDSAFQAESYIQMKRIAVGTFENTYINTVNGVTYSSLEHHHHHH
# What was measured:
# Test in all cases: glycan array binding signal (z-score within array); higher = stronger binding
# Details in all cases: glycan notation: IUPAC condensed, linker removed
# [1] = biological target: Fuc(a1-2)Gal(b1-3)GlcNAc(b1-3)[Fuc(a1-2)Gal(b1-3)GlcNAc(b1-6)]GalNAc
# Summary of the method: (§1)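 From the Consortium for Functional Glycomics database, 3228 arrays were curated, keeping only those whose protein sequence was available. Binding is given as a within-array Z-score averaged across arrays sharing a protein sequence and across linkers. Negative Z-scores can be read as non-binding.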
# [2] = biological target: Fuc(a1-2)Gal(b1-3)[Fuc(a1-4)]GlcNAc(b1-3)[Gal(b1-4)GlcNAc(b1-6)]Gal(b1-4)Glc
# Summary of the method: as §1
# [3] = biological target: Fuc(a1-2)Gal(b1-4)GlcNAc(b1-3)Gal(b1-4)GlcNAc(b1-3)Gal(b1-4)GlcNAc
# Summary of the method: as §1
# [4] = biological target: Fuc(a1-2)Gal(b1-4)GlcNAc(b1-6)GalNAc
# Summary of the method: as §1
# [5] = biological target: Fuc(a1-2)[Gal(a1-3)]Gal(b1-3)GlcNAc(b1-2)Man(a1-3)[Fuc(a1-2)[Gal(a1-3)]Gal(b1-3)GlcNAc(b1-2)Man(a1-6)]Man(b1-4)GlcNAc(b1-4)[Fuc(a1-6)]GlcNAc
# Summary of the method: as §1
# [6] = biological target: Fuc(a1-2)[Gal(a1-3)]Gal(b1-3)GlcNAc(b1-6)GalNAc
# Summary of the method: as §1
# [7] = biological target: Fuc(a1-2)[GalNAc(a1-3)]Gal(b1-3)GlcNAc(b1-3)GalNAc
# Summary of the method: as §1
# [8] = biological target: Fuc(a1-3)[Gal(b1-4)]GlcNAc(b1-2)Man(a1-3)[Fuc(a1-3)[Gal(b1-4)]GlcNAc(b1-2)Man(a1-6)]Man(b1-4)GlcNAc(b1-4)GlcNAc
# Summary of the method: as §1
# [9] = biological target: Gal(a1-3)Gal(b1-3)GlcNAc(b1-2)Man(a1-3)[Gal(a1-3)Gal(b1-3)GlcNAc(b1-2)Man(a1-6)]Man(b1-4)GlcNAc(b1-4)GlcNAc
# Summary of the method: as §1
# [10] = biological target: Gal(a1-3)Gal(b1-3)[Fuc(a1-4)]GlcNAc(b1-2)Man(a1-3)[Gal(a1-3)Gal(b1-3)[Fuc(a1-4)]GlcNAc(b1-2)Man(a1-6)]Man(b1-4)GlcNAc(b1-4)GlcNAc
# Summary of the method: as §1
# Gal(b1-2)Gal = biological target: Gal(b1-2)Gal
# Summary of the method: as §1
# Gal(b1-3)Gal = biological target: Gal(b1-3)Gal
# Summary of the method: as §1
# [11] = biological target: Gal(b1-3)GalNAc(a1-3)[Fuc(a1-2)]Gal(b1-4)GlcNAc
# Summary of the method: as §1
# [12] = biological target: Gal(b1-3)GlcNAc(a1-6)Gal(b1-4)GlcNAc
# Summary of the method: as §1
# [13] = biological target: Gal(b1-3)[Fuc(a1-4)]GlcNAc(b1-6)GalNAc
# Summary of the method: as §1
# [14] = biological target: Gal(b1-3)[GlcNAc(b1-6)]GalNAc
# Summary of the method: as §1
# [15] = biological target: Gal(b1-4)GlcNAc(b1-2)Man(a1-3)[Gal(b1-4)GlcNAc(b1-2)Man(a1-6)][GlcNAc(b1-4)]Man(b1-4)GlcNAc(b1-4)[Fuc(a1-6)]GlcNAc
# Summary of the method: as §1
# [16] = biological target: Gal(b1-4)GlcNAc(b1-2)Man(a1-3)[GlcNAc(b1-2)Man(a1-6)]Man(b1-4)GlcNAc(b1-4)GlcNAc
# Summary of the method: as §1
# [17] = biological target: Gal(b1-4)GlcNAc(b1-2)[Gal(b1-4)GlcNAc(b1-4)]Man(a1-3)[GlcNAc(b1-4)][Gal(b1-4)GlcNAc(b1-2)[Gal(b1-4)GlcNAc(b1-6)]Man(a1-6)]Man(b1-4)GlcNAc(b1-4)GlcNAc
# Summary of the method: as §1
# [18] = biological target: Gal(b1-4)GlcNAc(b1-3)Gal(b1-3)GalNAc
# Summary of the method: as §1
# [19] = biological target: Gal(b1-4)GlcNAc(b1-3)Gal(b1-4)GlcNAc(b1-2)[Gal(b1-4)GlcNAc(b1-3)Gal(b1-4)GlcNAc(b1-6)]Man(a1-6)[Gal(b1-4)GlcNAc(b1-3)Gal(b1-4)GlcNAc(b1-2)Man(a1-3)]Man(b1-4)GlcNAc(b1-4)[Fuc(a1-6)]GlcNAc
# Summary of the method: as §1
# [20] = biological target: Gal(b1-4)GlcNAc(b1-3)Gal(b1-4)GlcNAc(b1-3)Gal(b1-4)GlcNAc(b1-2)Man(a1-3)[Gal(b1-4)GlcNAc(b1-3)Gal(b1-4)GlcNAc(b1-3)Gal(b1-4)GlcNAc(b1-2)Man(a1-6)]Man(b1-4)GlcNAc(b1-4)GlcNAc
# Summary of the method: as §1
# [21] = biological target: Gal(b1-4)GlcNAc(b1-3)Gal(b1-4)GlcNAc(b1-3)Gal(b1-4)GlcNAc(b1-2)Man(a1-3)[Gal(b1-4)GlcNAc(b1-3)Gal(b1-4)GlcNAc(b1-3)Gal(b1-4)GlcNAc(b1-2)Man(a1-6)]Man(b1-4)GlcNAc(b1-4)[Fuc(a1-6)]GlcNAc
# Summary of the method: as §1
binder,measurement,setting,value
B1,glycan array binding signal (z-score),[1],3.07
same,glycan array binding signal (z-score),[2],-0.704
same,glycan array binding signal (z-score),[3],-0.137
same,glycan array binding signal (z-score),[4],3.81
same,glycan array binding signal (z-score),[5],0.417
same,glycan array binding signal (z-score),[6],-1.42
same,glycan array binding signal (z-score),[7],2.85
same,glycan array binding signal (z-score),[8],-0.441
same,glycan array binding signal (z-score),[9],3.54
same,glycan array binding signal (z-score),[10],3.25
same,glycan array binding signal (z-score),Gal(b1-2)Gal,-0.762
same,glycan array binding signal (z-score),Gal(b1-3)Gal,-1.1
same,glycan array binding signal (z-score),[11],-0.841
same,glycan array binding signal (z-score),[12],-1.82
same,glycan array binding signal (z-score),[13],1.06
same,glycan array binding signal (z-score),[14],0.715
same,glycan array binding signal (z-score),[15],-1.3
same,glycan array binding signal (z-score),[16],-0.939
same,glycan array binding signal (z-score),[17],0.437
same,glycan array binding signal (z-score),[18],0.003
same,glycan array binding signal (z-score),[19],4.84
same,glycan array binding signal (z-score),[20],2.33
same,glycan array binding signal (z-score),[21],3.9
